The test system of test [1] is Zika virus NS2B-NS3 protease (linked construct). Put plainly: Primary screen NINDS Rhodamine qHTS for Zika virus inhibitors (AID 1347160). Note: nearly all actives have a fitted effect of over 55% in size. Note: potency is the fitted concentration of half-maximal effect. A digest of the protocol:
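Kinetic fluorescence (Ex 480 nm, Em 540 nm) over 15 min with 1.5 microM Rhodamine110 peptide and 25 nM linked protease.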
In general terms: qHTS replaces the single test concentration by a dilution series.

Test [2] can be described thus: Panc-1005 Cancer Cell Toxicity qHTS against the NCATS CANVASS Library (AID 1347349). Note: nearly all actives have a fitted effect of over 60% in size. Note: potency is the fitted concentration of half-maximal effect. The essentials: (§1)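 ATP content after 72 h treatment, detected by CellTiter-Glo luminescence (15min room-temperature development), reflects cell viability. Wells contained 1000 cells and received compounds at 11 concentrations.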
Test [3] in a line: SW1088 Cancer Cell Toxicity qHTS against the NCATS CANVASS Library (AID 1347350). Note: nearly all actives have a fitted effect of over 75% in size. The essentials:
as §1

The nature of test [4]: COV-362 Cancer Cell Toxicity qHTS against the NCATS CANVASS Library (AID 1347352). Note: potency is the fitted concentration of half-maximal effect. A digest of the protocol: (§2)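 Cells at 1000/well were given compound 4 h after plating in an 11-point series. Viability was read by CellTiter-Glo luminescence after 72 h at 37 degrees C.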
The nature of test [5]: UWB1.289-WTBRCA1 Cancer Cell Toxicity qHTS against the NCATS CANVASS Library (AID 1347354). A digest of the protocol:
as §2

In test [6] the test system is NAD(P)H diaphorase (Clostridium kluyveri). Put plainly: Diaphorse counterscreen qHTS: Assay Interference Panel against the NCATS CANVASS Library (AID 1347362). The essentials:
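Counterscreen for coupling-enzyme interference: resorufin fluorescence from resazurin/NADH turnover, read after 5 min at room temperature. Compounds were tested over an 11-point series after 15 min dark preincubation with diaphorase in PBS-Tween.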
Background: A counterscreen serves to expose hits that act by an unwanted route or on another target.

Test [7] is described as follows: KB-8-5-11 Cancer Cell Toxicity qHTS against the NCATS CANVASS Library (AID 1347364). Note: nearly all actives have a fitted effect of over 75% in size. The essentials:
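KB-8-5-11 cells, 500/well in DMEM + 10% FBS, given compounds in an 11-point series. Incubated 72 h at 37 °C. Viability by CellTiter-Glo luminescence. Confirmation also run with 1 uM tariquidar.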

Test [8] addresses Nuclear receptor subfamily 1 group I member 3 (Homo sapiens) (UniProt Q14994). Kind of test: qHTS for Constitutive Androstane Receptor (CAR) Antagonist screened against the NCATS CANVASS Library (AID 1347372). Note: potency is the fitted concentration of half-maximal effect. A digest of the protocol:
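HepG2-CYP2B6-hCAR double-stable cells plated, 4hr attach; cpd pin-transferred; CITCO 50 nM final; 24hr 37C/5% CO2; CellTiter-Fluor 1hr (fluorescence), then ONE-Glo luminescence.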

The nature of test [9]: qHTS for Hypoxia signaling pathway (HIF-1) agonists against the NCATS CANVASS Library (AID 1347375). The essentials: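 HRE-bla ME-180 cells (0.5% dialyzed FBS) were pre-incubated 5 hrs at 37C, then exposed to compounds in an 11-point series for 17 hrs. Read-out was CCF4-AM beta-lactamase FRET (460/530 nm emissions), with CellTiter-Glo viability in the same wells.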
Test [10] can be described thus: DH5-alpha competent E. coli microbial cell viability qHTS against the NCATS CANVASS Library (AID 1347377). The settings on record: outcome: dose series up to 46.1 µM unless noted. The essentials:
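DH5-alpha E. coli suspension was exposed to an 11-point compound series overnight at 37 °C. Viable cells quantified by ATP luminescence (BacTiter-Glo) after 20 min at room temperature.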

Test [11] can be described thus: qHTS for Activators of p53 Stress Response Pathway screened against the NCATS CANVASS Library (AID 1347388). The essentials:
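Beta-lactamase reporter driven by p53 response elements in HCT-116 cells, read as the 460 nm/530 nm emission ratio after CCF4 loading, following 16 h of exposure to an 11-point series. Cell viability was measured in the same wells by CellTiter-Glo luminescence.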

The nature of test [12]: qHTS assay for small molecule disruptors of mitochondrial membrane potential screened against the NCATS CANVASS Library (AID 1347389). Note: nearly all actives have a fitted effect of over 60% in size. Note: potency is the fitted concentration of half-maximal effect. A digest of the protocol: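 HepG2 cells (2,000/well) plated overnight, then exposed to compounds in 11-point qHTS series for 1 h at 37C before 30 min Mito-MPS dye; depolarization read as fall in red aggregate (590 nm) to green monomer (535 nm) fluorescence.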

Test [13] in a line: qHTS for activators of Nrf2/ARE signaling pathway screened against the NCATS CANVASS Library (AID 1347391). Note: nearly all actives have a fitted effect of over 60% in size. Note: potency is the fitted concentration of half-maximal effect. A digest of the protocol:
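ARE-bla HepG2 beta-lactamase reporter cells exposed to compounds for 16 h at 37C; CCF4 substrate 2 h, fluorescence at ex 405 nm, em 460/530 nm. Viability by CellTiter-Glo luminescence.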

Test [14] in a line: qHTS for activators of dead-cell proteases activity screened against the NCATS CANVASS Library (AID 1347392).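 Note: luminescence from protease leaking out of membrane-damaged cells cleaving impermeant substrate; rising signal means more cytotoxicity.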 The essentials:
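Compounds are pin-transferred onto attached HepG2 cells, giving 11 final concentrations. After 5 h at 37C, AAF-aminoluciferin reagent is added and luminescence is recorded at room temperature.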

The nature of test [15]: qHTS for inhibitors of Wild type Zika virus screened against the NCATS CANVASS Library (AID 1347396).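 Note: ATP luminescence of surviving cells so rescue from viral cell killing; series mostly up to about 46 µM.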 A digest of the protocol: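 Protection against wild-type Zika cytopathic effect is measured in African green monkey Vero 766 cells exposed to an 11-point compound series. Surviving cells are quantified by CellTiter Glo luminescence after 72 h.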
The nature of test [16]: Redox Reaction Profiling qHTS: Assay Interference Panel against the NCATS CANVASS Library (AID 1347401). Note: potency is the fitted concentration of half-maximal effect. A digest of the protocol:
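Cell-free redox surrogate: 5 uM resazurin + 200 uM DTT, 50 mM HEPES pH 7.3/50 mM NaCl; cpds pinned, 11-pt qHTS; Ex525/Em598 read t0 and t=15 min, dark.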

The nature of test [17]: A2780 Cisplatin Sensitive Ovarian Cancer Cell Toxicity qHTS against the NCATS CANVASS Library (AID 1347353). Note: nearly all actives have a fitted effect of over 60% in size. Note: potency is the fitted concentration of half-maximal effect. The essentials: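 A2780 cells, 750/well, settled 4 h at 37 °C, then treated with an 11-point compound series for 72 h. Viability was read as ATPLite luminescence after 10 min at room temperature, with bortezomib as control.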
A short description of test [18]: HEK-293 Cancer Cell Toxicity qHTS against the NCATS CANVASS Library (AID 1347355). For outcome: series mostly up to about 46 µM. Note: nearly all actives have a fitted effect of over 65% in size. Note: potency is the fitted concentration of half-maximal effect. The essentials:
as §2

Test [19] is described as follows: SDT Cancer Cell Toxicity qHTS against the NCATS CANVASS Library (AID 1347365). Note: nearly all actives have a fitted effect of over 60% in size. Note: potency is the fitted concentration of half-maximal effect. A digest of the protocol:
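SDT dog glioma cells (500/well) exposed to an 11-point compound series for 72 hr at 37C, 5% CO2. Cytotoxicity read as ATP content by CellTiterGlo luminescence; bortezomib titration as control.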

Test [20] can be described thus: G06 Cancer Cell Toxicity qHTS against the NCATS CANVASS Library (AID 1347368). Note: nearly all actives have a fitted effect of over 60% in size. Note: potency is the fitted concentration of half-maximal effect. A digest of the protocol: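 G06 dog glioma cells, 500 per well, exposed 72 hr at 37C, 5% CO2 to compounds in an 11-point series. Cytotoxicity read as ATP content by CellTiterGlo luminescence.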

Results filed as inconclusive are left out. The source made the active and inactive calls. Calls come from the whole dose curve; as a rule, active = well fitted curve in the direction sought with a large enough effect; inconclusive = small, poorly fitted or top-dose-only effect, or another doubt; inactive = no such curve, though single readings can be large; an effect the other way counts as inactive or inconclusive.

Nuclear receptor subfamily 1 group I member 3 (Homo sapiens), sequence (Q14994 whole entry, looked up): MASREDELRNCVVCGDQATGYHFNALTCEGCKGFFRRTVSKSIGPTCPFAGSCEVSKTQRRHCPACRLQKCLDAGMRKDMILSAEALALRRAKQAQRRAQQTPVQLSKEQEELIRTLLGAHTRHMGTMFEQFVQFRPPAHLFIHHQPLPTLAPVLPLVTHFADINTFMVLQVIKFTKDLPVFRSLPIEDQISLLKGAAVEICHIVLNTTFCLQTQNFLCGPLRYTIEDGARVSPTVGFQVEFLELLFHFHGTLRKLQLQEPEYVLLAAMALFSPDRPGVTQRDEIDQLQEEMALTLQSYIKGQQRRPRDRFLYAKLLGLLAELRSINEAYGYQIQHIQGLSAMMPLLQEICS

As to `C=C1C(=O)C[C@H]2C[C@@H]1[C@]2(C)CCC=C(C)C`, the results for the Potency in [1] and in [13] were 17.5 µM (active) and 16.6 µM (active), respectively. Further, the Potency entry in test [2], in test [3], in test [4], in test [5], in [6] and in [7] was “inactive” each time. Further, the Potency entry in test [8], in [9], in test [11], in test [12], in [14] and in [15] was “inactive” each time. In test [16], the Potency entry is “inactive”. The call in test [10] was inactive.
As to `C[C@@]12C[C@@H](C[C@H]3C(=O)O[C@@H](c4ccoc4)[C@H](OC(=O)c4ccccc4)[C@@H]31)OC2=O`, the Potency entry in [2], in test [3], in test [4], in [17], in [5] and in test [18] was “inactive” each time. Moreover, the Potency result in test [6], in test [7], in [19], in test [20], in test [8] and in test [9] was “inactive” in each case. Moreover, the Potency entry in test [11], in [12], in [13], in test [14], in test [15] and in [16] was “inactive” in each case. In addition, the result in test [10] was inactive.
On to `C=C1C(=O)O[C@H]2[C@H]1CC/C(CO)=C\CC[C@@]1(C)O[C@@H]21`, for which the Potency entry in test [1], in [6], in [9], in test [13], in test [15] and in [16] was “inactive” in each case. Further, the Potency in test [2] was 10.6 µM (active); in test [4], 13.3 µM (active); in test [17], 2.96 µM (active); in test [18], 5.9 µM (active); in [19] it was 13.2 µM (active); in test [20] it was 11.8 µM (active). Moreover, the Potency in [8] was 20.9 µM (active). The result in test [10] was inactive.
Regarding `O=c1cc(-c2ccc(O)c(O[C@@H]3O[C@H](CO)[C@@H](O)[C@H](O)[C@H]3O)c2)oc2cc(O[C@@H]3O[C@H](CO)[C@@H](O)[C@H](O)[C@H]3O)cc(O)c12`, in [1], the Potency was 27.7 µM (active). Further, the Potency entry in test [2], in test [3], in [4], in [5], in test [18] and in test [7] was “inactive” each time. The Potency entry in test [8], in test [9], in test [11], in test [12], in test [13] and in test [14] was “inactive” in each case. Besides, the Potency result in test [15] and in [16] was “inactive” each time. In addition, the compound was classed as inactive in test [10].
For the compound `COC1C(O)C(OC(N)=O)C(Oc2ccc3c(O)c(NC(=O)c4ccc(O)c(CC=C(C)C)c4)c(=O)oc3c2C)OC1(C)C` (configuration not stated), the Potency entry in test [2], in [3], in test [4], in test [17], in test [5] and in [18] was “inactive” throughout. Also, the Potency result in test [6], in test [7], in [19], in test [20], in [8] and in [9] was “inactive” throughout. Further, the Potency result in [11], in test [13], in [14], in test [15] and in [16] was “inactive” each time. Moreover, in test [10], the outcome was inactive.
Consider `CC(C)(Br)[C@@H](Cl)C[C@H](Br)[C@](C)(Cl)/C=C/Br`, for which the Potency in test [1] is 34.9 µM (active); in test [17], 2.35 µM (active); in [19], 18.7 µM (active); in test [20], 13.2 µM (active); in [12], 16.6 µM (active); in test [16] it was 30.4 µM (active). For the same compound, the Potency entry in [5], in [6], in test [8], in test [9], in [11] and in test [14] was “inactive” throughout. For the same compound, in test [15], the Potency result is “inactive”. In [10], the outcome was inactive.

Source of the values: PubChem BioAssay (NCATS).
